This note sets out measurements from PubChem BioAssay.

Unmarked numbers belong to inactive results.

Chain of Luciferin 4-monooxygenase (Photinus pyralis) (P08659 whole entry, looked up): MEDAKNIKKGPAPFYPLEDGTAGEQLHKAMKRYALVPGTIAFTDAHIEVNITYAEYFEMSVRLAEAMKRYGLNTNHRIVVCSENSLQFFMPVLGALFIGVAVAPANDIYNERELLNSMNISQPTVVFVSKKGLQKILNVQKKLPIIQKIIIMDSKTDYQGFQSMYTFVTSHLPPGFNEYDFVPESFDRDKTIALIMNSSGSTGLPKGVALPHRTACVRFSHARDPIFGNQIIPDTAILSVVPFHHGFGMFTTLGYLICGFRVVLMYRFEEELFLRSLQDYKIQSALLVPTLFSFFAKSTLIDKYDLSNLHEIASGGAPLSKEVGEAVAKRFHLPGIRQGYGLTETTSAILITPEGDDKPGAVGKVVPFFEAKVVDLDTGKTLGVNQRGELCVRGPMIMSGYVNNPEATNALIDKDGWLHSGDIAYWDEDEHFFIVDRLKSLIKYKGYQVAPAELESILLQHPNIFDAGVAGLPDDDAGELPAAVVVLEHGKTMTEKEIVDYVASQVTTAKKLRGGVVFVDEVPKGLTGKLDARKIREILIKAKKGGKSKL

The assay has as its target Luciferin 4-monooxygenase (Photinus pyralis) (UniProt P08659). The assay is described as follows: inhibition of purified Photinus pyralis luciferase – biochemical, luminescence, purified enzyme, 2006 set, primary screen (AID 1141).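 Note: cell-free assay with purified firefly luciferase at 100 ng per well in PBS; test concentration not given here.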 The conditions noted are these: purified firefly luciferase, SteadyGlo luminescence, 30 min; higher = more signal, called active from +8 up or from −8 down.
With `CN(C)C(=O)[C@@]1(Cc2ccccc2)COC(c2ccc(OCCCO)cc2)=N1`, the z-score is -2.68.
For the compound `CO[C@H]1O[C@H](CO)[C@@H](OC(=O)CCc2ccccc2)[C@H](OC(=O)c2cc3ccccc3[nH]2)[C@H]1OC(=O)c1cc2ccccc2[nH]1`, the z-score was -0.105.
`CN1C(=O)C2C=CC(C(O)c3cc(C(F)(F)F)cc(C(F)(F)F)c3)N(Nc3ccccc3)C2C1=O` (stereo not given): the z-score is 0.787.
The result for `COCCOC(=O)N1C(=O)[C@@]2(c3cc(C#CCCO)ccc31)[C@H](C(N)=O)[C@H]1C(=O)O[C@H](c3ccccc3)[C@H](c3ccccc3)N1[C@@H]2c1ccc(OCCO)cc1` reads -1.17.
With `COCCOC(=O)N1C(=O)[C@@]2(c3cc(C#Cc4ccc(OC)cc4)ccc31)[C@H](C(=O)NC[C@H](O)c1ccccc1)[C@H]1C(=O)O[C@H](c3ccccc3)[C@H](c3ccccc3)N1[C@@H]2c1ccc(OCCO)cc1`, the z-score was -0.459.
Next, `COCCOC(=O)N1C(=O)[C@@]2(c3cc(C#CCNC(N)=O)ccc31)[C@H](c1ccc(OCCO)cc1)N1[C@H](c3ccccc3)[C@H](c3ccccc3)OC(=O)[C@H]1[C@@H]2C(N)=O`: -1.83.
`CC(=O)NCCCC[C@@H]1NC(=O)[C@H]2C[C@@H](C(=O)NCCCCCNC(=O)CS)[C@@H](c3cccc(OCCO)c3)N2C1=O`: the z-score was -1.36.
Consider `O=C1O[C@H](c2ccccc2)[C@H](c2ccccc2)N2[C@H]1[C@@H](C(=O)N1CCCCCCC1)[C@]1(C(=O)Nc3ccc(C#CC4(O)CCCCCC4)cc31)[C@H]2c1ccccc1OCCO`, for which the z-score is 1.03.
The result for `COCCCNC(=O)[C@@]1(c2ccc([N+](=O)[O-])cc2)CC(=O)N(CC23CC4CC(CC(C4)C2)C3)[C@@H]1c1ccc(CO)cc1I` reads 0.482; that for `COc1ccc(C#Cc2ccc3c(c2)[C@]2(C(=O)N3)[C@H](C(=O)N3CCCCCCC3)[C@H]3C(=O)O[C@H](c4ccccc4)[C@H](c4ccccc4)N3[C@@H]2c2ccc(O)cc2)cc1`, 0.103.
Next, `C=C(/C(=C/C[C@H](OC(=O)c1ccncc1)c1cccc(OCCO)c1)c1cnc2ccccc2c1)C(C)C`: -0.799; `CCCCCCCCCCC(O)C1C=CC2C(=O)N(C)C(=O)C2N1Nc1cc(OC)c(OC)c(OC)c1` (stereo not given): -0.819; `Nc1cc(Br)ccc1C(=O)O`: -1.1.
Next, `CN(C)C(=O)[C@]1(CCS(=O)(=O)c2ccccc2)N=C(c2ccc(OCCCO)cc2)O[C@@H]1c1ccccc1`: 0.396; `O=C1N(CCS(=O)(=O)c2ccccc2)Cc2ccccc2[C@@H]2OC(c3ccc(OCCCO)cc3)=N[C@]12CCS(=O)(=O)c1ccccc1`: -2.08; `COc1ccc([Si](C)(C)[C@H]2[C@H](CC(=O)N3Cc4ccccc4C[C@H]3CO)O[C@@]3(C(=O)N(Cc4ccc(N5C(=O)c6cccc7cccc5c67)cc4)c4ccccc43)[C@@H]2C)cc1`: 0.0376.
With `COCC1=C2[C@@H](CCc3ccccc3)OB(O)C[C@@H]2[C@@H]2C(=O)N(C)C(=O)[C@@H]2C1`, the z-score is -0.171.
On to `CC(C)OC(=O)CC(=O)CC(O)c1ccc([N+](=O)[O-])cc1` (stereo not given), for which the z-score was 0.419.
Next, `CC(C)C(=C=CC[C@@H](O)c1cccc(OCCO)c1)C[C@@H](O)c1ccccn1`: 0.179; `C=CCC(OC(C)=O)[C@@H]1[C@@H](N(Cc2cccc3ccccc23)C(=O)c2cccc3ccccc23)c2cc(OCCCO)ccc2N1C(=O)c1ccc2ccccc2c1` (stereo not given in full): 1.48.
The result for `CC(=O)N1CC(C(O)C2C=CC3C(=O)NC(=O)C3N2Nc2ccc(Cl)cc2Cl)c2ccccc21` (stereo not given) reads -1.4.
The result for `COC(=O)[C@@]1(Cc2ccc(F)cc2)[C@H]2c3cc(C(=O)N(C)C)n(Cc4c(CO)[nH]cc(C)c4=O)c3C[C@H]2CN1C(=O)c1ccccc1` reads 0.593.
For `CC(C)[C@H]1NC(=O)[C@@]23C(=O)N[C@@H](Cc4ccccc4)C2[C@H](C)[C@@]2(C)O[C@H]2C3/C=C/CCC/C=C/CNC(=O)[C@H](Cc2ccccc2)NC1=O` (stereo not given in full), the z-score is -0.388.
The result for `CCOC(=O)C[C@H]1[C@H](OC(=O)c2ccccc2-c2ccccc2)[C@@H](NC(=O)c2ccccc2)c2cc(OCCCO)ccc2N1C(=O)c1ccccc1` reads 0.354; that for `COC(=O)[C@@]1(Cc2ccccc2CN=[N+]=[N-])N=C(c2ccc(OCCCO)cc2)O[C@H]1c1ccccc1`, -2.03.
